# Source: PubChem (National Center for Advancing Translational Sciences (NCATS))
# The full list was thinned out, with hits kept by preference.
# Methyltransferases – Primary Screen for Target Class Profiling of Small Molecule Inhibitors of Methyltransferases; AID 1745853, 2022; purified enzyme, MTase-Glo SAH luminescence; hits give low values; calls only at 40 µM; 25,000 tested, 3.9% active; call rule not given here
#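 Each enzyme was assayed with SAM and its substrate. SAH formation detected by MTase-Glo luminescence; single-point 40 uM screen[…].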
# Active calls of the source: *; i = inactive; + = active, no number; ! = a repeat was not active. % is scaled to controls: 0 for no effect and ±100 for the full control effect.
SMILES,Methyltransferases
COc1ccc2nc(C[C@@H]3C[C@@H](C(C)C)[C@H](CNC(=O)NC4CCCCC4)C=C3C)[nH]c2c1,i
CC1(C(=O)NC2CCCCCCC2)Cn2c(cc3occc32)C(=O)N1CCN1CCCCCC1 (stereo unspecified),i
CNc1nc(Nc2ccc(C(=O)N3CCOCC3)cc2OC)nc2[nH]cc(Cl)c12,i
CCOCCCNc1nc2c(-c3cccc(F)c3)nnn2c2ccc(Cl)cc12,i
CCOc1ccc(CNC(=O)c2cc3n(n2)CC(C)(C(=O)NCCC(C)C)N(C)C3=O)cc1 (stereo unspecified),i
N#Cc1cccc(-c2c[nH]c3ncnc(N4CCOCC4)c23)c1,+
CC1(C(=O)NC2CCCCCC2)Cn2c(cc3occc32)C(=O)N1CCCc1ccccc1 (stereo unspecified),i
COc1cccc(NC(=O)N2CCn3cccc3C2C)c1 (stereo unspecified),i
CC(C)CNC(=O)c1ccc2c(=O)n(C(C)C)c3nn(CC(=O)Nc4ccccc4F)c(=O)n3c2c1,i
COc1ccccc1CNC(=O)C1(C)Cn2c(cc3ccccc32)C(=O)N1Cc1cccnc1 (stereo unspecified),i
Cc1ccc(CNC(=O)Cn2nc3n(C(C)C)c(=O)c4ccc(C(=O)NC5CCCC5)cc4n3c2=O)cc1,i
C[n+]1cc2c3c(ccc2c2ccc4cc5c(cc4c21)OCO5)OCO3,+
COC(=O)c1ncn2c1C(=O)N(Cc1cccc(Cl)c1)C(C)(C(=O)NC1CCCC1)C2 (stereo unspecified),i
COc1cccc(CNC(=O)c2cc3n(n2)CC(C)(C(=O)NCc2ccc(F)cc2)N(C)C3=O)c1 (stereo unspecified),i
CCC(C)NC(=O)c1ccc2c(=O)n(CC(C)C)c3nn(Cc4cccc(C)c4)c(=O)n3c2c1 (stereo unspecified),i
COc1ccc(OC)c(NS(=O)(=O)c2ccc3c(c2)NC(=O)C(C)C(=O)N3)c1 (stereo unspecified),i
Cc1cc2c(cc3n2CC(C)(C(=O)NC2CCCCCC2)N(C2CCCC2)C3=O)o1 (stereo unspecified),i
O=C(/C=C/c1ccccc1)OC[C@H]1O[C@@H](OC(=O)c2cc(O)c(O)c(O)c2)[C@H](O)[C@@H](O)[C@@H]1O,+
O=C(CCn1ccc2cc(S(=O)(=O)N3CCCCC3)ccc21)NCc1ccc2c(c1)OCO2,i
O=Nc1ccc2oc(=O)ccc2c1,+
CCCCOc1ccc(C(=O)Nc2ccc(F)cc2F)cc1,i
COc1cc2c(cc1OC)CN(CCc1ccc(NC(=O)c3cccc4c(=O)c5cccc(OC)c5[nH]c34)cc1)CC2,+
CCc1ccc(N2C(=O)c3cc4occc4n3CC2(C)C(=O)NC2CCCC(C)C2C)cc1 (stereo unspecified),i
CC1CC(C)CN(C(=O)Cn2c(=O)oc3cc(S(=O)(=O)N4CC(C)CC(C)C4)ccc32)C1 (stereo unspecified),i
CSc1ccc(CCNC(=O)c2oc3cc4sc(N(C)C)nc4cc3c2C)cc1,i
SMILES,Methyltransferases
C=C(C(=O)O)[C@@H]1CC=C2CCC[C@H](C)[C@@]2(C)C1,i
CCC(C)N1C(=O)c2ccc(-c3ccco3)n2CC1(C)C(=O)NC1CCCCCCC1 (stereo unspecified),i
CC(C)c1c2cc(-c3ccnc(NC4CCC(NC5CCOCC5)CC4)n3)ccc2nn1C (stereo unspecified),+
CC(C)c1ccc(N2C(=O)c3cc4sccc4n3CC2(C)C(=O)NC2CCCCC2C)cc1 (stereo unspecified),i
CC1(C(=O)NC2CCCC2)Cn2c(ccc2-c2ccco2)C(=O)N1Cc1ccc2c(c1)OCO2 (stereo unspecified),i
CCN1C(=O)c2cc(C(=O)NCCc3ccc(SC)cc3)nn2CC1(C)C(=O)NC1CCCC1 (stereo unspecified),i
Cc1cc(C)cc(NC(=O)CSc2nnc3n(Cc4ccccc4)c(=O)c4ccccc4n23)c1,i
COc1cc(/C=C/C(=O)O[C@H]2[C@H](O)[C@@H](CO)O[C@@]2(CO)O[C@H]2O[C@H](CO)[C@@H](O)[C@H](O)[C@H]2O)ccc1O,i
COc1ccccc1N1CCN(CCCCN2C(=O)c3ccccc3C2=O)CC1,i
Cc1c(Cl)cccc1N1C(=O)c2cc(-c3ccco3)nn2CC1(C)C(=O)NC1CCCCC1 (stereo unspecified),i
CC(C)CNC(=O)c1ccc2c(=O)n(Cc3ccccc3)c3nn(CC(=O)NC4CCCC4)c(=O)n3c2c1,i
COc1ccccc1CN1C(=O)c2cc3occc3n2CC1(C)C(=O)NC1CCC(C)CC1 (stereo unspecified),i
COc1cncc(Nc2cnc3ccc(-c4ccccc4OC)nn23)c1,i
CCc1cccc(NC(=O)Cn2nc3n(C)c(=O)c4ccc(C(=O)NC5CCCC5)cc4n3c2=O)c1,i
C=C[C@](C)(CC/C=C(\C)C(=O)O)O[C@@H]1OC[C@H](O)[C@H](O)[C@H]1O,+
COc1ccc(CNC(=O)C2(C)Cn3cnc(C(=O)NCCc4ccccc4)c3C(=O)N2C2CC2)cc1 (stereo unspecified),i
Cc1cc(Nc2ccc(NC(=O)c3ccc(Nc4ccnc5ccccc45)cc3)cc2)nc(N)n1,+
CCc1cccc(NC(=O)c2cc3n(n2)CC(C)(C(=O)NC2CCCCC2)N(C)C3=O)c1 (stereo unspecified),i
Cc1ccc(N2C(=O)c3cc(-c4ccco4)nn3CC2(C)C(=O)NC2CCCCCC2)cc1 (stereo unspecified),i
Cc1ccc(C)c(CNC(=O)c2ncn3c2C(=O)N(C2CC2)C(C)(C(=O)NCc2ccc(F)cc2)C3)c1 (stereo unspecified),i
COc1ccc(-c2cc3n(n2)CC(C)(C(=O)NCc2ccccc2)N(c2cccc(OC)c2)C3=O)cc1 (stereo unspecified),i
CCc1cc2c(cc3n2CC(C)(C(=O)NC2CCCCCC2)N(Cc2ccco2)C3=O)s1 (stereo unspecified),i
Cc1ccc(NC(=O)CCc2nnc3n(Cc4ccccc4Cl)c(=O)c4ccccc4n23)cc1C,i
CCOC(=O)c1cc2n(n1)CC(C)(C(=O)NCc1ccccc1)N(c1cccc(SC)c1)C2=O (stereo unspecified),i
O=c1c(O)c(-c2ccc(O)c(O)c2)oc2cc(O)cc(O)c12,+!
Cc1cccc(N2CCN(C(=O)CCc3nnc4n(CC(C)C)c(=O)c5ccccc5n34)CC2)c1C,+
CC(C)n1nc(C#Cc2ccccc2)c2c(N)ncnc21,i
COc1ccc(Cl)cc1S(=O)(=O)Nc1ccc2[nH]c(=O)[nH]c2c1,i
COc1cccc(C(=O)Cn2nc3n(C(C)C)c(=O)c4ccc(C(=O)NCC(C)C)cc4n3c2=O)c1,i
